CYP2C19 activ = human CYP2C19 activators, primary screen, biochemical, luminescence | Cytochrome P450 2C19 (Homo sapiens), P33261 | recombinant CYP2C19, luciferin-H EGE luminescence; active compounds read high; 0 = fully inhibited enzyme, 1 = untreated enzyme | activation factor at 5 µM | 96,000 tested, under 10 active | AID 1025, 2008;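 active = activation factor of at least 2 at 5 µM in the primary screen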;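 note: 0 = wells with 2.5 mM tranylcypromine and 1 = vehicle-only wells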
CYP2C9 activ = human CYP2C9 activators, primary screen, biochemical, luminescence. recombinant CYP2C9, luciferin-H conversion; active compounds read high; factor 1 = untreated enzyme, 0 = blocked. activation factor at 5 µM. 96,000 compounds, 1.4% hits. AID 1024, 2008;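 active = activation factor of 2 or more for CYP2C9 at a 5 µM dose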;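 note: 0 = sulfaphenazole-blocked wells and 1 = vehicle-only wells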
Target sequence (P11712 whole entry, looked up): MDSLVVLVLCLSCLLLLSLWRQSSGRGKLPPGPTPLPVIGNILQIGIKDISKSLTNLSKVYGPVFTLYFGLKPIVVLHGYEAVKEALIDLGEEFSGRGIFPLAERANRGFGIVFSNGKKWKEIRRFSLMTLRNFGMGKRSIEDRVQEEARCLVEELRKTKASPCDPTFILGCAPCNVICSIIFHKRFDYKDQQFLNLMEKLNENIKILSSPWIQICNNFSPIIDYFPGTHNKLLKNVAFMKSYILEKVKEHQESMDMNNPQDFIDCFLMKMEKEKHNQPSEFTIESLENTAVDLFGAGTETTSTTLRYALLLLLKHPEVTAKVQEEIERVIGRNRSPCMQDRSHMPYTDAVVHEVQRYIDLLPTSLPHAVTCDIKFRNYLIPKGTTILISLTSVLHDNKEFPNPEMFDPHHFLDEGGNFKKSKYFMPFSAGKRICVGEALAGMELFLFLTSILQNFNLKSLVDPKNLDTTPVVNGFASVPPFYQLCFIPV
CYP2C9 inh = blockers of cytochrome P450 2C9 activity – biochemical, luminescence, ADME assay, primary screen; CYP2C9 Supersomes, luciferin-H conversion; AID 777, 2007; P11712; 96,000 compounds, 20% hits; inhibition, % at 5 µM;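 active = blocking of liver enzyme CYP2C9 beyond about 50% at 5 µM, limit read from the data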
D1 mod = D1 CRE-luciferase signal change, two-sided – cell-based, HEK293 D1, dopamine EC30, D1 allosteric modulator project, primary screen | dopamine EC30 potentiation; actives deviate in either direction | 58,000 compounds, 5.9% hits | B-score at 10 µM | D(1A) dopamine receptor (Homo sapiens), P21728;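 active = luminescence count or its row- and column-corrected plate score outside the 99.7% band of the plate's sample wells, on either side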
hDAT+cocaine = changed hDAT dopamine uptake under cocaine IC80, either direction, primary screen, cocaine antagonist project, cell-based, LLC-PK1 hDAT, [14C]-dopamine uptake, MLSMR. AID 449768, 2010. 110,000 compounds, 1.3% hits. LLC-PK1 hDAT cells, [14C]-dopamine uptake with cocaine IC80; actives deviate in either direction. Sodium-dependent dopamine transporter (Homo sapiens), Q01959. B-score at 10 µM;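 active = Z score or B-score, a plate-position-corrected score, falls beyond the plate's 99.7% confidence bounds, in either direction; inactive = both scores lie inside the 99.7% bounds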;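 note: scored against the spread of the other compound wells on the same plate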
CYP2C19 inh = blockers of cytochrome P450 2C19 activity – biochemical, luminescence, ADME assay, primary screen; P33261; CYP2C19 Supersomes, luciferin-H EGE luminescence, 30 min; inhibition, % at 5 µM; 96,000 compounds, 21% hits;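 active = CYP2C19 inhibition above a set limit at 5 µM in the primary screen, cut at about 50% in these data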;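 note: plate controls were negative control wells for no effect and 2.5 mM tranylcypromine positive control for full effect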
The depositor's hits bear a star; nt = not tested or not shown. Sampled rows, rich in hits. Any-hit rate of the full collection: about 28%.

SMILES	CYP2C19 activ	CYP2C9 activ	CYP2C9 inh	D1 mod	hDAT+cocaine	CYP2C19 inh
O=C(CSc1nc(Nc2ccccc2)nc(N2CCOCC2)n1)N1CCc2ccccc21	0.7	0.5	46	1.2	-1.1	33
COc1cccc(-c2nc(-c3ccc(NC(=O)c4cccs4)cc3)no2)c1	0.9	0.8	18	nt	-0.86	13
COc1cc(NC(=O)C2COc3ccccc3O2)c(OC)cc1Cl (stereo not drawn)	0.1	0.2	84*	-0.014	0.64	86*
Cc1ccc(C)c(S(=O)(=O)NCc2ccncc2)c1	0.2	0.7	30	nt	-0.51	83*
O=C(NNC(=S)NC(=O)c1cccnc1)c1ccc(Cl)cc1	1	0.4	63*	nt	0.079	2
O=C1CC(c2ccc(F)cc2)Cc2nc(N3CCN(c4ccccc4)CC3)ncc21 (stereo not drawn)	0.9	0.7	26	-0.056	-0.13	6
CCOC(=O)c1cnc(-n2nc(C)cc2C)nc1Nc1ccccc1OC	1.1	1	5	nt	0.5	-5
COC(=O)C1=C(C(=O)OC)[C@@H]2N(C)c3ccccc3[C@@]23C[C@@H](C(=O)OC)N(C(=O)c2cc(C)oc2C)C3=N1	nt	nt	nt	nt	0.6	nt
COc1cccc(NC(=O)c2cc(-c3cccnc3)nc3c(Cl)cccc23)c1	0.6	0.2	77*	nt	0.79	38
O=c1[nH]c2ccccc2n1Cc1ccccc1	0.7	1	2	nt	-0.84	27
O=C1C(Cl)=C(NCC2CCCO2)C(=O)N1c1cccc(Cl)c1Cl (stereo not drawn)	0.2	0.5	46	nt	0.0076	82*
N#CC1=C(N)N(c2ccccc2)C(c2ccccc2)C1(C#N)C#N (stereo not drawn)	0.7	0.4	55*	0.2	-1.1	29
C=CCOC(=O)c1cc(-c2ccc(/C=C3\C(=O)NC(=O)C(C#N)=C3C)o2)ccc1Cl	0.8	0.4	61*	nt	nt	24
S=C(Nc1ccccn1)c1ccccn1	0.3	0.5	51*	-2.6*	2.4*	66*
C/C(=C(\C#N)C(=O)NCc1ccccc1)N(C)C	0.9	0.9	10	nt	-0.48	12
O=C1/C(=C\c2cccnc2)SC(=S)N1C1CCS(=O)(=O)C1 (stereo not drawn)	1.1	0.6	41	nt	-1.2	-9
Cc1cc2ncn(-c3ncnc4scc(-c5ccccc5)c34)c2cc1C	0.7	0.8	16	nt	nt	26
N#Cc1cc2c(=O)n3ccccc3nc2n(CCCN2CCOCC2)c1=O	0.3	0.6	41	0.77	-0.19	69*
Cc1cccc(NC(=O)CSc2nc3ccc(NC(=O)CSc4nnnn4-c4ccccc4)cc3s2)c1C	0.8	0.3	68*	nt	nt	19
COC(=O)CNC(=O)c1nn(-c2cccc(OC)c2)c(=O)c2ccccc12	1	0.8	16	0.17	0.45	3
CCOC(=O)Cc1csc(NC(=O)c2ccc(S(=O)(=O)N3CCCC3)cc2)n1	0.2	0.1	88*	0.084	1.2	79*
CC(C)C1Nc2ccc(S(N)(=O)=O)cc2C2C=CCC21 (stereo not drawn)	0.3	0.7	25	0.071	1.5	69*
COc1ccc(OC)c(-c2nnc(-c3ccc(C)o3)o2)c1	0.6	1	1	0.38	0.58	44
CC(C)CC(c1nnnn1CC1CCCO1)N1CCN(Cc2ccc3c(c2)OCO3)CC1 (stereo not drawn)	0.9	1.1	-9	-0.57	0.0063	12
Cc1nccn1-c1ccc(C(F)(F)F)cc1NC=O	1	0.9	7	nt	-0.3	5
SMILES	CYP2C19 activ	CYP2C9 activ	CYP2C9 inh	D1 mod	hDAT+cocaine	CYP2C19 inh
OCC[C@@H]1C[C@H](O)[C@@H](O)[C@]2(CCCO2)O1	nt	nt	nt	nt	-0.0049	nt
Nc1ccc(S(=O)(=O)N2CCCC2)cc1	1.1	1.3	-34	nt	0.023	-9
N#CC1(c2ccccc2)CCC(=NO)CC1 (stereo not drawn)	0.6	0.8	19	-0.57	-0.86	37
CC1(C)Cc2c(C#N)c(SCC(=O)c3ccccc3)nc(N3CCOCC3)c2CS1	0.2	0	98*	nt	-0.69	81*
O=C(NC1CCCCC1)C(c1ccncc1)N(Cc1ccccc1)C(=O)c1ccc(-c2ccccc2)[nH]1 (stereo not drawn)	0.1	0.1	95*	nt	nt	93*
CCOC(=O)c1c(C)cc(C)n2c1nc1ccccc12	1.2	1.2	-24	nt	0.094	-18
CC1CCC(C(C)C)C(OC(=O)CSc2nc(N)cc(=O)[nH]2)C1 (stereo not drawn)	0.9	1.1	-8	nt	0.28	9
COc1ccc(C(=O)c2ccc(N3CCN(C(=O)c4ccc(F)cc4)CC3)c(F)c2)cc1Br	0.3	0.5	50	nt	0.36	66*
CCOC(=O)c1[nH]c2cc3c(cc2c1NC(=O)CN1CCc2ccccc2C1)OCO3	0.3	0.4	55*	nt	nt	68*
Cc1cccc(NC(=O)CSc2ncnc3nc[nH]c23)c1	0.9	0.7	27	nt	0.19	6
CN(C(=O)c1coc(=O)c2ccccc12)c1ccc(F)cc1	0.8	0.4	59*	0.44	nt	25
CCCCNC(=O)COC(=O)c1cc2c(C)nn(-c3ccccc3)c2s1	0.5	0.2	78*	-0.18	0.095	51*
O=C(COn1nnc2ccccc21)NCC1CCCCC1	0.4	0.9	5	0.58	-0.61	55*
Clc1ccc(Cc2ccc(Cl)nn2)c(Cl)c1	0.3	0.8	21	nt	0.79	73*
O=C(CN1CCCCC1)Nc1cccc(Cl)c1Cl	0.7	1.1	-11	-0.036	-0.019	31
CC(C)CCNC(=O)CCS(=O)(=O)c1cccc2nonc12	0.4	1.3	-34	-0.54	nt	55*
COc1ccc(S(=O)(=O)C(C#N)c2nc3ccccc3nc2N2CCC(C)CC2)cc1 (stereo not drawn)	1	1.1	-8	0.82	-1.6	-3
C=CCc1c(C)c(C#N)c2nc3ccccc3n2c1N1CCN(C)CC1	nt	nt	nt	16*	nt	nt
O=C1Nc2ccc(F)cc2C12SCCS2	0.6	2.3*	-127	nt	nt	43
CCOC(=O)Nc1ccc(NS(=O)(=O)c2ccc(C)cc2)cc1	0	0	96*	1.4	0.8	99*
CCOC(=O)Cn1nc(-c2ccc(Cl)cc2)cc1N	0.3	0.7	25	0.31	1.1	74*
Cc1ccc(C)c(-c2nc3ccc(N)cc3[nH]2)c1	0.5	0.8	17	-0.75	-0.39	47
OCCOCCn1c2ccccc2c2ccccc21	0.5	0.8	21	-0.26	-0.66	55*
Cc1n[nH]c(C)c1CCc1nc2c3ccccc3nc(SCC(=O)Nc3ccccc3F)n2n1	0.4	0.1	95*	nt	0.028	64*

Screening results deposited in PubChem by several laboratories.
